# Experimental data from ChEMBL document CHEMBL1156829.
# Several values for one entry are separate records, joined by “and”; a condition that tells them apart may be missing. Equal entries are not always repeated. The full ranking holds about 5,400 compounds; the median of “IFI” is about 2, and the highest 2% start at about 22. Only a selection was taken, and the highest values are over-represented in it overall.
# Experiment: NOVARTIS: Inhibition Frequency Index (IFI) - the number of HTS assays where a compound showed > 50% inhibition/induction, expressed as a percentage of the number of assays in which the compound was tested.
# Assay type: functional
row,Structure (SMILES),IFI
1,CC(=O)N(Cc1ccc(F)cc1)C1=C(NCc2ccccc2)C(=O)c2ccccc2C1=O,23.1%
2,O=S(=O)(NC1CCCC1)c1cccc2nonc12,0%
3,COc1ccc(OC)c(C2CC(=O)C3=C(C2)NC(=O)CC3c2ccc([N+](=O)[O-])cc2)c1 (stereo not drawn),0%
4,N#Cc1c(-c2ccccc2)cc(N2CCN(Cc3ccc(Cl)cc3)CC2)n2c1nc1ccccc12,7.5%
5,COc1ccc([N+](=O)[O-])cc1NC(=O)C(C)Nc1ccc(N(C)C)cc1 (stereo not drawn),6.25%
6,COc1nc(C)nc(NC(=O)NC(=O)c2c(OC)ccc([N+](=O)[O-])c2OC)n1,2.61%
7,CN(C)c1ccc(/C=C/c2cccc(/C=C/c3ccc(N(C)C)cc3)[n+]2C)cc1,25%
8,CCN1C(=Cc2ccc3ccccc3[n+]2CC)C=Cc2sc3ccccc3c21,31.4%
9,CCOc1ccc(S(=O)(=O)N=C2C=C(Nc3ccc(O)cc3)C(=O)c3ccccc32)cc1,15.4%
10,CCC(c1nc2ccccc2c(=O)n1-c1ccc(F)c(Cl)c1)N(CCc1ccccc1)C(=O)COc1ccccc1 (stereo not drawn),1.87%
11,C=CCC(=O)NC1CCN(CC(O)CN(Cc2ccccc2)S(=O)(=O)c2ccccc2)C1 (stereo not drawn),2.91%
12,CCN1/C(=C/c2cccc[n+]2C)Sc2ccc(OC)cc21,15.4%
13,CO[C@H]1C[C@H](C)Cc2cc(O)cc(c2)NC(=O)C(C)=CCC[C@H](OC)[C@@H](OC(N)=O)C(C)=CC(C)[C@H]1O (stereo partly drawn),9.62%
14,O=C(NN=CC(Br)=Cc1ccccc1)c1ccc(F)cc1,0%
15,CC[n+]1c(/C=C2\Sc3cc(C)ccc3N2CCO)ccc2ccccc21,15.4%
16,CCCCCC[n+]1ccccc1C=Cc1ccc(N(C)C)cc1,27.6%
17,C=CC1(C)CC23CC(C(OC(=O)c4ccccc4)c4ccnc5ccccc45)N2CCC13 (stereo not drawn),3.64%
18,COc1ccc(C2Nc3ccc4ccccc4c3C3=C2C(=O)CC(C)(C)C3)cc1Br (stereo not drawn),0%
19,CCN1/C(=C/c2sc3ccccc3[n+]2CC)Sc2ccccc21,21.9%
20,S=C(NN=Cc1ccccn1)NC1CC2C=CC1C2 (stereo not drawn),19.7%
21,CCCOC(=O)C1=C(C)NC2=C(C(=O)CC(c3ccc(OC)c(OC)c3)C2)C1c1ccc(O)c(OCC)c1 (stereo not drawn),0%
22,CCc1cccc2c(C#N)cn(CC(=O)Nc3ccc(OC)cc3)c12,7.69%
23,CC(c1nc2ccccc2c(=O)n1C)N1CCN(C(=O)C(C)(C)C)CC1 (stereo not drawn),0%
24,CCN(CC)CCNc1nc(/C=C/c2ccc(Cl)cc2)nc2cc3ccccc3cc12,8.77%
25,CCCCCCC1CCC(O)(C(C)(O)C(=O)NC2C(=O)N3NCCCC3C(=O)N(O)C(COC)C(=O)NCC(=O)N3NCCCC3C(=O)N(O)C(C)C(=O)OC2C)OC1C (stereo not drawn),39.3%
26,CN1C=CC(=Cc2sc3ccccc3[n+]2C)C=C1,0%
27,CCN1C=C(c2ccc(C)cc2)S/C1=C\c1sc2ccccc2[n+]1C,14.7%

row,Structure (SMILES),IFI
1,CSc1oc(C(C)(C)C)nc1[P+](c1ccccc1)(c1ccccc1)c1ccccc1,23.2%
2,Cn1c2ccccc2c2nnc(NN=Cc3ccccn3)nc21,15.4%
3,Cc1ccc(-c2c3c4n(c(-c5ccc(Cl)cc5)cn4c2C(=O)Nc2ccccc2Cl)CCCC3)cc1,6.06%
4,CCN1/C(=C\C=C\C2=[N+](C)c3ccccc3C2(C)C)N(c2ccccc2)c2ccccc21,28.6%
5,Cn1nc(C(=O)NCc2ccccc2)c2c1CCN(Cc1cccc(O)c1)C2,1.22%
6,Nc1nc(N)c2c(OCc3ccc(C(F)(F)F)cc3)cccc2n1,7.63%
7,CCN1/C(=C/c2ccc3ccccc3[n+]2CC)Sc2c1ccc1ccccc21,24.1% and 14.3%
8,CCOC(=O)c1c(N=Cc2cccc(OC)c2O)sc2c1CCN(C)C2,0%
9,CC(=O)N(Cc1ccc(F)cc1)C1=C(NCCc2ccccc2)C(=O)c2ccccc2C1=O,8.33%
10,CN(C)c1ccc(C(=Cc2cc(-c3ccccc3)cc(-c3ccccc3)[o+]2)c2ccc(N(C)C)cc2)cc1,12.7%
11,CCOC(=O)c1c(-c2ccc3c(c2)OCO3)[nH]c2cccc(OC)c2c1=O,0%
12,CNC1=C(N(Cc2ccc(Cl)c(Cl)c2)C(C)=O)C(=O)c2ccccc2C1=O,14.3%
13,COc1cc2c(OC3OCC(OC)C(OC)C3O)c3c(c(-c4ccc5c(c4)OCO5)c2cc1OC)C(=O)OC3 (stereo not drawn),27.7%
14,O=C(Nc1ccc2oc(-c3cccc4ccccc34)nc2c1)c1ccc([N+](=O)[O-])o1,7.14%
15,Cc1cc(/C=C2/SC(=S)N(CC(=O)O)C2=O)c(C)n1-c1ccccc1,0%
16,CCCC1=[N+](CC(=O)c2ccc(C)cc2)CCn2c(C)ccc21,5.75%
17,CC[C@H](C)C[C@H]1CC[C@](O)([C@](C)(O)C(=O)N[C@@H]2C(=O)N3NCCC[C@@H]3C(=O)N(O)[C@@H](C)C(=O)NCC(=O)N3NCCC[C@H]3C(=O)N(O)[C@H](C)C(=O)O[C@H]2C(C)C)O[C@@H]1C,34.4%
18,CC(C)COc1ccc(C(=O)N/C(=C/c2ccccc2)C(N)=O)cc1,0%
19,CCN1/C(=C/c2ccc3ccccc3[n+]2CC)C=Cc2ccccc21,22.7%
20,Cc1cc(S(=O)(=O)NC(Cc2ccc([N+](=O)[O-])cc2)C(=O)O)c(Cl)cc1Cl (stereo not drawn),1.03%
21,Cc1ccc2ncnc(Nc3cccc(C(F)(F)F)c3)c2c1,4.41%
22,CC1CCC(C(C)C)C(OC(=O)Cn2c(-c3ccccc3)[n+](C)c3ccccc32)C1 (stereo not drawn),13.1%
23,COc1cccc2cc(-c3nc(-c4ccccc4)cs3)c(=O)oc12,6.45%
24,Cc1oc2c(cc(NS(=O)(=O)c3ccc(F)cc3)c3ccccc32)c1C(=O)OCc1ccccc1,0%
25,Cc1ccc(C(=O)C(C)[n+]2ccc(N(C)C)cc2)cc1 (stereo not drawn),0%
26,COc1cccc(N2C(=O)/C(=C/c3cccnc3)SC2=S)c1,0%
